# Rows were chosen to be rich in hits. Some 7.5% of all compounds tested hit in one or more screens of this group.
# NPC1 promoter act: activators of NPC1 promoter; Huh7 NPC1 promoter luciferase reporter, 24 h; 320,000 tested, 2.4% active; Potency, µM (top dose mostly 9.22 µM), without a hit: top-dose activation, actives largely listed as activators; also: % of control where 0% means no effect; nearly all actives have a fitted effect of over 60% in size
#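 Huh7 reporter cells (NPC1 promoter driving luciferase) are dosed with compound for 24 h at 37 °C, 5% CO2; luciferase detection reagent is then added and luminescence measured after 10 min at ambient temperature.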
# SMN2 splice up: enhancers of SMN2 splice variant expression. HEK293 SMN2-luciferase splicing reporter, luminescence, 30-36 h. 210,000 tested, 2.8% active. Potency, µM (doses to about 46.1 µM), inactives show at the highest dose activity change, positive = activation, usual class: activators; also: % of control where 0% means no effect; nearly all actives have a fitted effect of over 55% in size
#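 HEK293 cells carry an SMN2 […]–luciferase reporter in which exon 7 inclusion puts luciferase in frame. Cells were plated 10-12 h before compound addition, then incubated 30-36 h at 37C. ONE-Glo luminescence was read; sodium butyrate at 4.5 mM final served as control.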
# Rab9 prom act: activates the Rab9 promoter | Huh7 Rab9 promoter-luciferase reporter, luminescence, 24 h | Potency, µM (highest dose often 9.22 µM), inactives show at the top dose activation, negative = inhibition, usual class: activators | 320,000 tested, 2.8% active | AID 485297; also: % of control where 0% means no effect; nearly all actives have a fitted effect of over 60% in size
#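 Cell-based reporter: Huh7 stable for Rab9 promoter-driven luciferase, plated in reduced-serum medium with 10% FBS at 1500 cells/well, compound-treated 24 h at 37 °C, luminescence read after 10 min reagent.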
# FLuc counter: inhibits or activates purified firefly luciferase, miR-21 counter-screen. AID 588342. purified FLuc, Km substrates, luminescence inhibition. Potency, µM (doses to about 57.5 µM), without a hit: at the highest dose activity change, negative = inhibition, hits mostly inhibitors. 360,000 tested, 6.9% active. P08659;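 also: plate controls were vehicle for no effect and reference inhibitor for full effect; nearly all actives have a fitted effect of over 55% in size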
# Target sequence (P08659 whole entry, looked up): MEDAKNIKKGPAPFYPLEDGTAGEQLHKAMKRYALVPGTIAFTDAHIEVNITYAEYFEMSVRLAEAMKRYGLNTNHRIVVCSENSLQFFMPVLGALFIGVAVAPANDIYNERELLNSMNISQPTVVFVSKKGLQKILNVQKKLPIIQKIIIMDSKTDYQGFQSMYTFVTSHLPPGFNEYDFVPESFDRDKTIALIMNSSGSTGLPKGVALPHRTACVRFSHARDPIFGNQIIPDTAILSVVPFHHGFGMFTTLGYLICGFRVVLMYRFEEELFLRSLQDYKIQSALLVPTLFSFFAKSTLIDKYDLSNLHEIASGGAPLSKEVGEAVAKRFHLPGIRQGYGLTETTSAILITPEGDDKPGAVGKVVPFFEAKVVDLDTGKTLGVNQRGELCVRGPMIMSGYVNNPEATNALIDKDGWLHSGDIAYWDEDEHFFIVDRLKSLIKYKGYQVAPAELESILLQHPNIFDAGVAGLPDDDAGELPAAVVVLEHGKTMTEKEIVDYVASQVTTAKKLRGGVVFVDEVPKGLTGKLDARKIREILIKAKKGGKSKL
#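 Purified P. pyralis luciferase (10nM final) with 10uM D-luciferin and 10uM ATP (Km levels) in 50mM Tris acetate pH 7.5, 10mM Mg acetate, 0.01% Tween-20, 0.05% BSA; qHTS 6-point titration, ~60 µM downward; luminescence read.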
# ELG1 genotox: genotoxicity induction in ELG1-luciferase HEK293T cells; HEK293T ELG1-luciferase reporter, luminescence, 16 h; AID 504466; 330,000 tested, 1.3% active; Potency, µM (highest dose often 46 µM), for inactives: top-dose activity change, positive = activation, hits mostly activators; also: % of control where 0% means no effect; nearly all actives have a fitted effect of over 60% in size
#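 Step 1: seed 2,000 HEK293T ELG1-luciferase cells per well. Step 2: add compound or DMSO, incubate 16 hr at 37 °C. Step 3: ONE-Glo, 30 min at room temperature, read luminescence.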
# Starred values were filed as active, the others as inactive; ? = inconclusive; · = no result given; [ ] = remark or other dose. Calls follow the shape of the dose curve; as a rule, active = well fitted curve in the direction sought with a large enough effect; inconclusive = small, poorly fitted or top-dose-only effect, or another doubt; inactive = no such curve, though single readings can be large; an effect the other way counts as inactive or inconclusive. Potency is read from the fitted curve at half-maximal effect.
SMILES,NPC1 promoter act,SMN2 splice up,Rab9 prom act,FLuc counter,ELG1 genotox
O=C(O)c1ccc(-c2nc(-c3ccc(Cl)cc3)cs2)cc1,?,4.5µM*,0.32µM*,0.95µM*,19%
O=C(CCSc1ccc(Cl)cc1)N1CCN(c2ncccn2)CC1,?,8%,25%,19µM*,?
Cc1ccc(-n2ncc3c(NC4CCCCC4)ncnc32)cc1,·,·,·,0.43µM*,·
COc1ccccc1CNC(=O)c1cc(-c2cccnc2)nc2ccccc12,-1%,-10%,-3%,-15%,-11%
CC1CCCN(C(=O)c2ccc(-c3ccccc3Cl)o2)C1 (centres undefined),3.5µM*,·,2.5µM*,8.5µM*,15µM*
O=C(N/N=C/C=C/c1ccccc1)c1ccncc1,0%,1%,-5%,-10%,1%
O=C(N/N=C/c1ccc(F)cc1)c1cc[n+]([O-])cc1,-2%,·,0%,0%,4%
O=C(NCCN1CCN(c2ccccc2F)CC1)C1COc2ccccc2C1 (centres undefined),·,·,·,-3%,·
CC(=O)c1cccc(NC(=O)c2ccc(-c3ccccc3[N+](=O)[O-])o2)c1,?,10µM*,3.2µM*,3.4µM*,?
O=C(O)c1ccc2c(c1)C(=O)N(CCc1c[nH]c3ccccc13)C2=O,2.5µM*,·,3.2µM*,17µM*,?
Cc1ccc(C)c(N2CCN(C(=O)c3ccc(CSc4nc5ccncc5[nH]4)cc3)CC2)c1,-2%,-47%,-3%,-1%,-2%
CCC(=O)Nc1ccc(NC(=O)c2ccccn2)cn1,1.3µM*,14µM*,0.63µM*,11µM*,2.5µM*
Cn1cnnc1SCC(=O)c1cc2ccccc2o1,-1%,6%,-1%,-3%,1%
COc1ccc2oc(=O)c(C(=O)NC3CCCCCC3)cc2c1,25%,·,-6%,15µM*,?
O=C(COC(=O)COc1ccc(Cl)cc1Br)NCCC1=CCCCC1,1%,·,0%,-1%,-1%
O=C(c1cc2cc(Br)ccc2o1)N1CCCCC1,2.5µM*,11µM*,4µM*,11µM*,?
Nc1nc(CCl)nc(Nc2ccc3ccccc3c2)n1,-37%,·,-54%,3µM*,28%
Nc1cccc(-c2cn3ccsc3n2)c1,·,·,·,21µM*,·
Cc1ncoc1C(=O)Nc1ccc2c(c1)OCCO2,3.2µM*,16µM*,2.5µM*,12µM*,?
Cc1cccc2nc(-c3cccc(NC(=O)c4ccc(Cl)cc4)c3)cn12,-2%,-12%,-1%,6µM*,-7%
CN(C)/C=C1\SC(=S)N(c2ccc(F)cc2)C1=O,10%,·,20%,-15%,12%
Cc1cccc(Nc2nc(N)nc(CSc3nccn3C)n2)c1,?,?,5µM*,?,?
COc1ccc(NC(=O)c2cnn(-c3ccccc3)c2C)cc1OC,2.8µM*,·,?,11µM*,?
Cc1[nH]c2c(ccc3cccnc32)c1C,11%,·,18%,24µM*,5%
Cc1ccc(NC(=O)Cn2c(=O)n(CCCCC(=O)NCCc3ccccc3)c(=O)c3ccccc32)c(C)c1,·,-3%,·,2%,·
SMILES,NPC1 promoter act,SMN2 splice up,Rab9 prom act,FLuc counter,ELG1 genotox
CCOC(=O)c1sc(Nc2nc3c(OC)cccc3s2)cc1C,?,-108%,?,7.6µM*,-1%
O=C(/C=C/Nc1cccc(C(F)(F)F)c1)c1ccco1,21%,?,?,11µM*,?
N#Cc1c(SCC(=O)Nc2cccc(C(F)(F)F)c2)sc2c(O)cc(=O)[nH]c12,0%,·,-1%,-8%,3%
Cc1nnc(NCc2ccco2)s1,7%,8%,-1%,-1%,4%
Cc1cc(C2=NNC(=NC3CCCCC3)SC2)c(C)n1-c1c(C)n(C)n(-c2ccccc2)c1=O,-2%,?,-1%,-3%,0%
O=C(/C=C/c1ccc([N+](=O)[O-])cc1)NC1CC2CCC1C2 (centres undefined),-1%,15%,13%,?,9%
Cc1cc(C)n2cc(CSC3=NCCS3)nc2n1,9%,-13%,1%,-3%,2%
